Sampled rows, rich in hits. Any-hit rate of the full collection: about 11%.
HEK cytotox = HEK 293 cell cytotoxicity; HEK 293 viability, ATP luminescence (CellTiter-Glo), 48-72 h; Potency, µM (top dose mostly 115 µM), usual class: inhibitors; 6.6% of 94,000 active; AID 1345083; further: nearly all actives have a fitted effect of over 60% in size
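Luminescence from cellular ATP, measured with CellTiter-Glo, indicates HEK 293 viability. Cells plated at 250 cells/well are treated with compound for 48 or 72 hr at 37 degree Celsius before reagent addition.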
NPR1 antag = blocks ANP-stimulated signaling of human Npr1 receptor; 1.6% of 76,000 active; Potency, µM (highest dose often 46.3 µM), usual class: inhibitors; HEK293 hNpr1 GloSensor cGMP, ANP-stimulated luminescence; P16066; calls by dose curve; further: nearly all actives have a fitted effect of over 60% in size
Target sequence (P16066 whole entry, looked up): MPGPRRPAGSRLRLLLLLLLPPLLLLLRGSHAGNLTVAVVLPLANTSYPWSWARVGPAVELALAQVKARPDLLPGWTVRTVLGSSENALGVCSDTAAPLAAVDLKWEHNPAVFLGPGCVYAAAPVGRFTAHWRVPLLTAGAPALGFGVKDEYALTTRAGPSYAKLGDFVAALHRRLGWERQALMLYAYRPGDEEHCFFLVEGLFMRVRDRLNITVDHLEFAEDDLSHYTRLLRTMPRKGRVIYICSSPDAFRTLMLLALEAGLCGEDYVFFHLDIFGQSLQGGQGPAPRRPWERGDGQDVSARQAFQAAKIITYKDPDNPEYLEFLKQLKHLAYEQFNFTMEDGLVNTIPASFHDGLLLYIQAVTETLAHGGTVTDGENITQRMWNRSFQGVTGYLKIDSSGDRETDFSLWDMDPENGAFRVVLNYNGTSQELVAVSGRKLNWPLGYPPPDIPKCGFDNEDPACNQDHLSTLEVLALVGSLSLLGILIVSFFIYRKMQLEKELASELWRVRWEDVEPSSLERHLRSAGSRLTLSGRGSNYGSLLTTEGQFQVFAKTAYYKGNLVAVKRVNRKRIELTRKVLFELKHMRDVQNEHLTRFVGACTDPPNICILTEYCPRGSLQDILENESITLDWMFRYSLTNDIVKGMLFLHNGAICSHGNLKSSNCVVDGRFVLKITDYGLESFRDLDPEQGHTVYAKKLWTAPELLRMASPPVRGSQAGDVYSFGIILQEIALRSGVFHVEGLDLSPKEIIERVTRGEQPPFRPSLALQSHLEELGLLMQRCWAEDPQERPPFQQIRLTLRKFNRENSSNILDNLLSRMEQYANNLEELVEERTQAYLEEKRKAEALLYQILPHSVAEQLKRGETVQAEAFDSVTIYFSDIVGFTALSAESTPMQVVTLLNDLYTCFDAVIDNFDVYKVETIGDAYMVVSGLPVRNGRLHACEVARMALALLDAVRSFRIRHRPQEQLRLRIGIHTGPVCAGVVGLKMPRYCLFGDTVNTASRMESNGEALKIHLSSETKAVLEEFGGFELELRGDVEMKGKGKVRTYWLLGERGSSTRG
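HEK293 cells stably expressing human Npr1 and cGMP GloSensor pGS-40F, loaded 2 h with 2% GloSensor reagent, given compound 30 min at room temperature. Luminescence read before and 20 min after 0.1 nM hNppA.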
FLuc inh = blocks purified firefly luciferase enzyme activity | P08659 | purified P. pyralis luciferase, luminescence, biochemical | Potency, µM (highest dose often 115 µM), actives largely listed as inhibitors | 2.5% of 76,000 active | AID 1347043; further: nearly all actives have a fitted effect of over 65% in size
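Purified P. pyralis luciferase (10nM final) in 50mM Tris acetate pH 7.5, 10mM Mg acetate, 0.01% Tween-20, 0.05% BSA with 10uM D-luciferin and 10uM ATP. Compounds titrated qHTS. Luminescence imaged on CCD.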
NIH3T3 tox = NIH 3T3 cell cytotoxicity. NIH 3T3 viability, CellTiter-Glo ATP luminescence, 48-72 h. Potency, µM (top dose mostly 96.7 µM), usual class: inhibitors. 4.3% of 94,000 active; further: nearly all actives have a fitted effect of over 55% in size
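ATP-dependent luminescence (CellTiter-Glo) served as the viability signal for NIH 3T3 cells treated with compound for 48 or 72 hr at 37 °C.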
A number is an active result. Unless noted, the call rests on the fitted dose curve; in most records, active means well fitted curve in the direction sought with a large enough effect; inconclusive means small, poorly fitted or top-dose-only effect, or another doubt; inactive means no such curve, though single readings can be large; an effect the other way counts as inactive or inconclusive.

`CC1(COc2ccccc2)COc2ccc(C(=O)NCCOc3ccccc3)cc2N1` (centres undefined) gave HEK cytotox 79µM, NPR1 antag inconclusive, FLuc inh inactive and NIH3T3 tox inconclusive.
CC(=O)Nc1ccc(S(=O)(=O)N[C@H]2C[C@@H](c3nc(-c4ccc(F)cc4)no3)N(C)C2)cc1 was read as HEK cytotox inconclusive, NPR1 antag inconclusive, FLuc inh inactive and NIH3T3 tox inactive.
For CNC(=O)c1cc(-c2cnn(C)c2C)cc2c1OCCN2Cc1cccnc1 the results were HEK cytotox inactive, NPR1 antag inactive, FLuc inh inactive and NIH3T3 tox 45µM.
CN(Cc1ccccc1)Cc1nnc(C(=O)N2CCC[C@@H]2c2ccc(Br)cc2)n1Cc1ccccc1 was read as HEK cytotox 32µM, NPR1 antag inactive, FLuc inh inactive and NIH3T3 tox 18µM.
O=C(Cc1c[nH]c2ncc(-c3ccccc3)cc12)NCCCn1ccnc1 was read as HEK cytotox inactive, NPR1 antag inactive, FLuc inh inactive and NIH3T3 tox inconclusive.
Screening O=C1N(c2ccccc2)c2ccccc2C12CCN([S+](=O)([O-])c1cccs1)C2 (centres undefined) returned HEK cytotox inconclusive and NIH3T3 tox inactive.
Screening COc1ccc(C(=O)Nc2ccc(C(O)[C@H]3COCC(=O)N3CC(C)C)cc2)cc1 (some centres undefined) returned HEK cytotox inconclusive, NPR1 antag inactive, FLuc inh 25.1µM and NIH3T3 tox inactive.
O=C(Nc1cnc(-c2ccc(F)cc2)nc1)c1ccco1 was read as HEK cytotox inconclusive, NPR1 antag inactive, FLuc inh 3.5µM and NIH3T3 tox inactive.
For O=C(Nc1cccc(F)c1)[C@@H]1C[C@@H](c2ccc(F)cc2)N([S+](=O)([O-])c2ccccc2)C1 the results were HEK cytotox 35µM, NPR1 antag inactive, FLuc inh inactive and NIH3T3 tox inconclusive.
Screening CC(C)C(=O)N1CCc2c(n(Cc3ccccc3)n(-c3ccccc3)c2=O)C1 returned HEK cytotox inactive, NPR1 antag inactive, FLuc inh inactive and NIH3T3 tox 22µM.
`COc1ccccc1-c1cc(C(=O)NCc2c(C)cc(C)[nH]c2=O)c2c(c1)N(C)CCO2` gave HEK cytotox 89.1µM, NPR1 antag inactive, FLuc inh inactive and NIH3T3 tox inconclusive.
Cc1noc(C2CC3(CCN(C(=O)CC4CCCCC4)CC3)CN2C)n1 (centres undefined) was read as HEK cytotox inconclusive and NIH3T3 tox inactive.
`O=C(NCC1CC1)c1nc2c(o1)CCN(Cc1cccs1)CC2` gave HEK cytotox inconclusive, NPR1 antag inactive, FLuc inh 71µM and NIH3T3 tox inactive.
Screening O=C(CCCc1ccccc1)N1CCCCC1c1nc(-c2ccncc2)n[nH]1 (centres undefined) returned HEK cytotox inconclusive and NIH3T3 tox inactive.
CC1=C[C@@H](CN2CCN(c3ccccn3)CC2)[C@H](C(C)C)C[C@H]1Cc1nnc(C)o1 was read as HEK cytotox inconclusive, NPR1 antag inactive, FLuc inh inactive and NIH3T3 tox inconclusive.
`COc1cccc2c1OCC(CNC(=O)CCN1Cc3ccccc3C1=O)C2` (centres undefined) gave HEK cytotox inactive, NPR1 antag inactive, FLuc inh inactive and NIH3T3 tox inactive.
Screening O=C(NC[C@H]1COCc2nc3cc(F)ccc3n21)c1ccccc1 returned HEK cytotox inactive, NPR1 antag inactive, FLuc inh inactive and NIH3T3 tox inactive.
`Cc1ccc(-n2c(C3CCN(C(=O)c4ccco4)CC3)n[nH]c2=O)cc1` gave HEK cytotox inactive, NPR1 antag inactive, FLuc inh inactive and NIH3T3 tox 22µM.
CC(=O)N1CCCN(c2ncnc3c2CN(C2CCC2)C(=O)CN3C)CC1 was read as HEK cytotox inactive and NIH3T3 tox inactive.
Screening CCCNC(=O)CCC1CCN(C(=O)c2ccccc2F)CC1 returned HEK cytotox inactive, NPR1 antag inactive, FLuc inh 39.8µM and NIH3T3 tox inactive.
`COCc1ccc2c(c1)c(OC(C)(C)C(=O)NCC[S+](C)(=O)[O-])nn2Cc1cccnc1` gave HEK cytotox inactive, NPR1 antag inactive, FLuc inh inactive and NIH3T3 tox inconclusive.
For Cc1ccc(-c2cc(C(=O)NCc3c(C)cc(C)[nH]c3=O)c3c(c2)N(C)CCO3)cc1 the results were HEK cytotox inconclusive, NPR1 antag inactive, FLuc inh inactive and NIH3T3 tox inconclusive.
CN(C)C(=O)NC1CCCN(c2ccc3nnc(C4CC4)n3n2)C1 (centres undefined) was read as HEK cytotox inactive and NIH3T3 tox inactive.
